An excerpt weighted towards active compounds, which were near 12% of everything screened.
USP17 inh – inhibitors of human USP17 deubiquitinase; purified USP17, Ub-rhodamine cleavage fluorescence, 3 h; inhibition, % at 50 µM; Ubiquitin carboxyl-terminal hydrolase 17-like protein 5 (Homo sapiens), A8MUK1; AID 1645855, 2021; 47,000 compounds, 6.5% hits
USP30 block – inhibitors of human USP30 deubiquitinase. Ubiquitin carboxyl-terminal hydrolase 30 (Homo sapiens), Q70CQ3. purified USP30, Ub-rhodamine cleavage fluorescence. inhibition, % at 25 µM. 47,000 compounds, 5.3% hits. AID 1645860, 2021
USP28 inh – inhibitors of human USP28 deubiquitinase | Ubiquitin carboxyl-terminal hydrolase 28 (Homo sapiens), Q96RU2 | purified USP28, Ub-rhodamine cleavage fluorescence, 30 min | inhibition, % at 25 µM | 47,000 compounds, 3% hits | AID 1645857, 2021
OTUD3 block – inhibitors of human OTUD3 deubiquitinase; 47,000 compounds, 0.7% hits; inhibition, % at 25 µM; purified OTUD3, Ub-rhodamine fluorescence, 2 h; AID 1645858, 2021
Target sequence (Q5T2D3 whole entry, looked up): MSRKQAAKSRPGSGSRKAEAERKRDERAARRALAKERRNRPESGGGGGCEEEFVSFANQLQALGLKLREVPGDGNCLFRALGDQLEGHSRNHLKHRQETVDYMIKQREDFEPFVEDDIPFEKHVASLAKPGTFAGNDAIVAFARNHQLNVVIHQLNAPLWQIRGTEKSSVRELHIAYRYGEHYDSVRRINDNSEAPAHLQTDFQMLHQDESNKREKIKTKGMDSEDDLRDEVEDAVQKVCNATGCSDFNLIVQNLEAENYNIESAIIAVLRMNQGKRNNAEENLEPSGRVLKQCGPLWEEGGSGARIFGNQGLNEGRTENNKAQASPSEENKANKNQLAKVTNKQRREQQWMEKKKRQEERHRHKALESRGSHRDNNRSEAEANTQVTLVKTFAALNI
Each line names hits and unclear results; the compound was inactive in the other large screens. No stated cut-off is given here; in the data, active means inhibition above about 30%; inactive means the rest.

COc1ccc(C(=O)O)cc1S(=O)(=O)N(CCc1ccccc1)Cc1ccccc1	USP30 block 39.0
O=C(CSc1nnc(CNC(=O)c2ccccc2F)o1)Nc1ccc(OC(F)(F)F)cc1	USP17 inh 63, USP30 block 32
OC(c1ccccn1)c1c[nH]c2ccccc12 (stereo not drawn)	none
COc1cc(C2c3[nH]c4ccccc4c3C[C@@H]3C(=O)N(CC4CCCO4)CC(=O)N23)cc(OC)c1OC (stereo partly drawn)	none
COc1cccc(C(=O)Nc2ccc(-n3cnnn3)cc2)c1	USP17 inh 32, USP30 block 51
Cn1c(SCc2ccc(C(C)(C)C)cc2)nc(-c2ccccc2)c1-c1ccccc1	USP30 block 33.9
COc1cc(O)c2c(O)c3c(cc2c1)CC(C)OC3=O (stereo not drawn)	USP17 inh 75.3, USP28 inh 64.5, OTUD3 block 53.3
CCS(=O)(=O)N1CCC2(CCCN(c3ncc(F)cn3)C2)C1 (stereo not drawn)	none
Cc1ccccc1OCCC(=O)Nc1cccc(S(=O)(=O)Nc2ccccc2Cl)c1	USP17 inh 55
Cc1ccc(CNC(=O)c2ccc3c(=O)nc4c(-c5ccccc5F)n[nH]n4c3c2)cc1	USP17 inh 34.8
Fc1cccc(CNc2cc(-n3ccnc3)ncn2)c1	USP28 inh 31.9
CC(C)CC(=O)Nc1cc(F)c2nc(N3CCOCC3)ccc2c1	USP17 inh 75
C#CCNC(=O)CC[C@H]1CNC(=O)[C@@H]2[C@@H](CCN2C2CCCCC2)N1C	USP30 block 32.0
OCCCNc1ncnc2c1c(-c1ccccc1)c(-c1ccccc1)n2Cc1ccco1	none
COc1ccc(-c2nc3ncccc3o2)cc1NC(=O)COc1ccccc1Cl	none
O=C(c1cc(-c2cnc(-c3cccnc3)nc2)cn1CC1CC1)N1CCOCC1	none
Cc1nccnc1CCC1COCCN1C(=O)c1n[nH]c2ccccc12 (stereo not drawn)	none
O=S(=O)(c1ccc(-c2ccco2)cc1)C1CCN(Cc2cccnc2)CC1	none
Cc1nc(-c2cccc(NC(=O)c3ccccc3)c2)cs1	none
CCc1nc(-c2cccc(-c3noc(-c4cnccn4)n3)c2)cs1	none
COc1ccc([N+](=O)[O-])cc1NC(=O)COC(=O)c1ccc2[nH]c3c(c2c1)CCCC3	USP17 inh 70.9, USP30 block 59.5, USP28 inh 63.2, OTUD3 block 61.8
Cc1oc(-c2[nH]ncc2C(=O)N(C)C)cc1S(=O)(=O)N1CCOCC1	none
CC(C)NC(=O)N1CCc2nc(C(=O)Nc3ccncc3)sc2CC1	none
Cc1ccc(N2CC(c3nc4ccccc4n3CCOc3cccc(C)c3)CC2=O)cc1 (stereo not drawn)	USP17 inh 48, USP30 block 47
Cc1cccc(NC(=O)Cn2cc(S(=O)(=O)N3CCCCC3)ccc2=O)c1	none
Cc1ccccc1C(=O)N1CCN(CCNC(=O)C(=O)Nc2ccc(Cl)cc2)CC1	USP30 block 42
CC(C)NC(=O)C1CCN(C2CCN(Cc3ccccc3)CC2)CC1	none
COc1ccc(NC(=O)NCCN2CCN(c3ccc(Cl)cc3)CC2)cc1	none
COc1ccccc1NC(=O)c1cnc2sc(C)c(C)n2c1=O	none
CC(C)=CCC/C(C)=C/CCC(C)(O)C1Cc2c(c3ccccc3[n+]([O-])c2C)O1 (stereo not drawn)	USP30 block 30.3
NS(=O)(=O)c1ccc(CCNC(=O)COC(=O)c2cc(-c3ccc(Cl)cc3)nc3ccccc23)cc1	USP17 inh 30, USP30 block 39, USP28 inh 37
O=C(COc1ccccc1-c1nnc(-c2ccccc2)o1)NCc1ccccc1Cl	none
COc1ccnc(N2CCC(C3CCCCCN3C(N)=O)CC2)n1 (stereo not drawn)	none
Cc1cc(C)nc(N2CC=C[C@@H]2C(=O)NCc2ccc3c(c2)OCO3)n1	none
CC(=O)Nc1ccc(NC(=O)Cc2csc(COc3ccc(C)cc3)n2)cc1	USP17 inh 52.2 (no result: USP30 block, USP28 inh)
COc1ccc(N2CCN(Cc3nnnn3Cc3ccc4c(c3)OCO4)CC2)cc1	USP17 inh 42.4, USP30 block 52.9
O=C(c1ccco1)N1CCC2(CC1)CC1(CO2)Nc2ccccc2-n2cccc21 (stereo not drawn)	USP17 inh 80.5
O=C(Nc1ccc(F)cc1)Nc1ccccc1OCc1cc(=O)n2ccccc2n1	USP17 inh 41, USP30 block 46, USP28 inh 31, OTUD3 block 33
COc1cc(OC)c(N(C)S(=O)(=O)c2cccc(C(=O)Nc3ccccc3C)c2)cc1Cl	none
Cc1ccc2c(c1)OCC(=O)N2Cc1nc(-c2cccc(F)c2)no1	USP30 block 35
c1ccc(-c2nnc3n2-c2ccccc2SC3)cc1	USP30 block 31.1
COc1ccccc1NC(=O)c1nn(-c2cccc(F)c2)c(OC)cc1=O	USP17 inh 46.1, USP30 block 75.8
CC(=O)c1cccc(NC(=O)c2ccc(CN(c3ccc(C)c(C)c3)S(C)(=O)=O)cc2)c1	USP28 inh 73
C[C@@]12c3ccc4c(c3C(=O)c3occ(c31)C(O)C[C@H]2O)CCC4=O (stereo partly drawn)	USP17 inh 57
Nc1ncnc2c1ncn2[C@@H]1O[C@H](CO)C[C@@H]1O	USP17 inh 50, USP28 inh 44, OTUD3 block 50
COCCCN1CCS(=O)(=O)c2c(Cl)c(F)nc(Oc3ccccc3F)c21	USP17 inh 88
O=C(Nc1ccccc1C(=O)O)c1ccc(CSCc2ccccc2)cc1	USP17 inh 39, USP28 inh 31
COCCCn1c(-c2ccc([N+](=O)[O-])cc2)nc2c(c(=O)c3ccccc3n2C)c1=O	none
O=c1[nH]c(C2CCN(S(=O)(=O)c3ccc(S(=O)(=O)NC4CCCCC4)cc3)CC2)nc2c1nnn2Cc1c(F)cccc1Cl	USP30 block 59, USP28 inh 55
COc1ccc(C(=O)N2CCN(c3ccc(-c4nc(C)cs4)cn3)CC2)cc1	none
CCOc1ccc(C(=O)N2CCC(Nc3cccnc3)C2)cc1 (stereo not drawn)	none
O=c1c2ccccc2ncn1C1CCN(S(=O)(=O)c2ccccc2F)CC1	USP17 inh 51.2
CNC(=O)[C@@H]1CN2CCN(S(=O)(=O)c3ccccc3)C[C@@H]2[C@H]1c1ccccc1	none
CCn1cnc2ccc(C(=O)NC3CC3)cc2c1=O	USP28 inh 62
Cc1cc(C)c(NC(=O)Cn2c(=O)n(CCC(=O)NCc3ccc4c(c3)OCO4)c(=O)c3sccc32)c(C)c1	USP17 inh 75.1, USP28 inh 49.3, OTUD3 block 33.9
CC(NC(=O)CNC(=O)c1ccc2c(c1)OCO2)c1cc2ccccc2o1 (stereo not drawn)	USP17 inh 42.0
FC(F)(F)c1cccc(CSc2ccc3nnc(-c4ccccn4)n3n2)c1	USP30 block 32.4, USP28 inh 77.6
COc1ccc(Sc2nnc(C)c3nnn(Cc4ccc(F)cc4)c23)cc1	USP17 inh 32
O=S(=O)(NC1CCc2ncc(C(F)(F)F)n2C1)C1CC1 (stereo not drawn)	none
